The values below come from publication PMC7862700, “An all-to-all approach to the identification of sequence-specific readers for epigenetic DNA modifications on cytosine”.

Assay in all cases: DAPPL (digital affinity profiling via proximity ligation, sequencing); 10 mM Tris-HCl pH 7.5, 50 mM NaCl, 1 mM DTT, 4% glycerol, room temperature, 30 min; GST-TFs on glutathione beads, 16-mer random dsDNA library, 0.1% formaldehyde crosslink after washing; high values mean tight binding
Assay [1] addresses T1, FEV (Homo sapiens, UniProt Q99581 1-238).
T1 sequence: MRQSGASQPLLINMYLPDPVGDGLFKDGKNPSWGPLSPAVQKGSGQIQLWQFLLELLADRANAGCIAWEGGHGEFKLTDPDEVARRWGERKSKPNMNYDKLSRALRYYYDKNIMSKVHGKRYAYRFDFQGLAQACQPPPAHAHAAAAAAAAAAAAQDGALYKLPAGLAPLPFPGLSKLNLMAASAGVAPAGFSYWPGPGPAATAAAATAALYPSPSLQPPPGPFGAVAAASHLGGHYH
The note with it: protein: recombinant; tags: N-terminal GST; dsDNA, one strand shown. Put shortly:
(§1)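 Beads coated with glutathione captured GST-fused human transcription factors that had been expressed in yeast, and the factors were then given DNA barcodes and pooled with a tag-only sample. The pools were incubated with 200 nmole of a random double-stranded 16-mer DNA library in Tris/NaCl/DTT/glycerol buffer for 30 min at room temperature, washed, crosslinked with 0.1% formaldehyde and proximity-ligated with BsaI/T4 ligase at 37 °C for 1 h. PCR amplification and Illumina NextSeq500 sequencing came last. Binding signal is each hexamer's read frequency for a factor divided by its frequency for the tag-only sample.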

Assay [2] concerns the target ETV5 (Homo sapiens, UniProt P41161 1-510). To be noted: protein: recombinant; tags: N-terminal GST; dsDNA, one strand shown. Put shortly:
as §1

The target in assay [3] is HSF1 (Homo sapiens, UniProt Q00613 1-529). To be noted: protein: recombinant; tags: N-terminal GST; chain copies: 3; dsDNA, one strand shown. In short, it runs like this:
as §1

The target of assay [4] is T2, SPIC (Homo sapiens, UniProt Q8N5J4 1-248).
T2 sequence: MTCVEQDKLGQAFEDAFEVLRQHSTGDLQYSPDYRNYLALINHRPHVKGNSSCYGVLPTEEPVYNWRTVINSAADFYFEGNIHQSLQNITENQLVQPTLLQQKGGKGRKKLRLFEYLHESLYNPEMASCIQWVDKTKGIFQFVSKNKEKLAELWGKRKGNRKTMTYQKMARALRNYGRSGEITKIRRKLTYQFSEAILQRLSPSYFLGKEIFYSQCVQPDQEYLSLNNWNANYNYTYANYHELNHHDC
The note with it: protein: recombinant; tags: N-terminal GST; dsDNA, one strand shown. Put shortly:
as §1

The target in assay [5] is ELF4 (Homo sapiens, UniProt Q99607 1-663). The note with it: protein: recombinant; tags: N-terminal GST; dsDNA, one strand shown. Put shortly: as §1
The target of assay [6] is T3, ELK4 (Homo sapiens, UniProt P28324-2 1-405).
T3 sequence: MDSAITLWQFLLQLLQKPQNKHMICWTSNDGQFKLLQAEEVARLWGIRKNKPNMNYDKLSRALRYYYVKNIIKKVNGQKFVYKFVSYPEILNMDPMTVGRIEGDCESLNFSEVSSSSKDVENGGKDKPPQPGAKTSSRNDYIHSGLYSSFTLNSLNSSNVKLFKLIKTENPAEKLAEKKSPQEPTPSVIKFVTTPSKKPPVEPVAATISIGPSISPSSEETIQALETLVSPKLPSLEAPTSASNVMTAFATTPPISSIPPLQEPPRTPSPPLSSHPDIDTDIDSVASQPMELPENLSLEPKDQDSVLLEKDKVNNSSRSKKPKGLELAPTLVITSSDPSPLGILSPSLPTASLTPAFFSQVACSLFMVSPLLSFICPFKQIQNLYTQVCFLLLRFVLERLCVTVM
The note with it: protein: recombinant; tags: N-terminal GST; dsDNA, one strand shown. In short, it runs like this: as §1

The target in assay [7] is T4, ETV2 (Homo sapiens, UniProt O00321 1-342).
T4 sequence: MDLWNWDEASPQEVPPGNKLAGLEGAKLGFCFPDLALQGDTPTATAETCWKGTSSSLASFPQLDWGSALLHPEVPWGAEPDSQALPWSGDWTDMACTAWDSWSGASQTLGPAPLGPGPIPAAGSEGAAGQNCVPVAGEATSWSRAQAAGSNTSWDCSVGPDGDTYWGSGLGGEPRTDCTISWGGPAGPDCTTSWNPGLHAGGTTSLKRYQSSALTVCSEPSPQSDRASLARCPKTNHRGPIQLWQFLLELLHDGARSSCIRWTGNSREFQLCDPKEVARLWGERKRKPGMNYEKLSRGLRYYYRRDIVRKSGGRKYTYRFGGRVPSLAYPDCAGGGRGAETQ
To be noted: protein: recombinant; tags: N-terminal GST; dsDNA, one strand shown. Put shortly: as §1

Assay [8] addresses T5, ELF3 (Homo sapiens, UniProt P78545 1-371).
T5 sequence: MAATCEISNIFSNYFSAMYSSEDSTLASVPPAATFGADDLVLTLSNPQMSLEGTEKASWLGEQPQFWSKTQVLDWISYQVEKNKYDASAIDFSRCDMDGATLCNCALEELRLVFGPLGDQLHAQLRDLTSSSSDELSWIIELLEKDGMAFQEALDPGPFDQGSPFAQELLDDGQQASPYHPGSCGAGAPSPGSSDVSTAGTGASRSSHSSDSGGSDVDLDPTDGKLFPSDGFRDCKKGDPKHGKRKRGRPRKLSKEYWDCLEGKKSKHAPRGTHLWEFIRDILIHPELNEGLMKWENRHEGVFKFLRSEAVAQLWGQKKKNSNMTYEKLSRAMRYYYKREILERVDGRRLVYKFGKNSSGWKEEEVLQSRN
To be noted: protein: recombinant; tags: N-terminal GST; dsDNA, one strand shown. Put shortly:
as §1

The target of assay [9] is CRX (Homo sapiens, UniProt O43186 1-299). To be noted: protein: recombinant; tags: N-terminal GST; dsDNA, one strand shown. Put shortly: as §1
Assay [10] deals with ETV1 (Homo sapiens, UniProt P50549 1-477). The note with it: protein: recombinant; tags: N-terminal GST; dsDNA, one strand shown. In short, it runs like this:
as §1

The target of assay [11] is T6, ERF (Homo sapiens, UniProt P50548 1-548).
T6 sequence: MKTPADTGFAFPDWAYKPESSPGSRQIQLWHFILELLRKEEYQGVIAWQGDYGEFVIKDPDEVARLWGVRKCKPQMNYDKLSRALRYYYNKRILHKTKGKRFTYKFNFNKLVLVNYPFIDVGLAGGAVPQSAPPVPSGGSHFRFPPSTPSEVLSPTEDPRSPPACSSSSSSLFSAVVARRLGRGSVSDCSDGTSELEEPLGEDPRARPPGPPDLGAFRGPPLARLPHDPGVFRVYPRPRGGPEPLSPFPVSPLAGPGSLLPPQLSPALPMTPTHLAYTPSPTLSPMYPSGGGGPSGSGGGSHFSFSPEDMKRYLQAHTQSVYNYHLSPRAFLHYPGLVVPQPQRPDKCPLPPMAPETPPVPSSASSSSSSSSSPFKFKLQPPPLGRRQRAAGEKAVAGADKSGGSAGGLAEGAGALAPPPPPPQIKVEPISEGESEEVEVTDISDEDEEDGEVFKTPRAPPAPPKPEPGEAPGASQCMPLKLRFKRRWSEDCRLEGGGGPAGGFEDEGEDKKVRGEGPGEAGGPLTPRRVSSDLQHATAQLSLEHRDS
To be noted: protein: recombinant; tags: N-terminal GST; dsDNA, one strand shown. Put shortly:
as §1

The target of assay [12] is T7, ETV3L (Homo sapiens, UniProt Q6ZN32 1-361).
T7 sequence: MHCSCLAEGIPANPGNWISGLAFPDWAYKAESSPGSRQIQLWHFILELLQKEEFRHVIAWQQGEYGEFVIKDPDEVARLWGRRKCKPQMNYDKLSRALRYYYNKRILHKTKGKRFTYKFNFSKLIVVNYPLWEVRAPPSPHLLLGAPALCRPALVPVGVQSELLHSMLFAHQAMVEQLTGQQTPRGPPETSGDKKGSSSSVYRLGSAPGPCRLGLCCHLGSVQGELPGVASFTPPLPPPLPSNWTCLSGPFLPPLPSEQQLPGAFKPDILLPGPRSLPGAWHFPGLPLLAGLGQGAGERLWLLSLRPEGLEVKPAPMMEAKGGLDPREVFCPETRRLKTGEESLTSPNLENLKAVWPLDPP
The note with it: protein: recombinant; tags: N-terminal GST; dsDNA, one strand shown. In short, it runs like this: as §1

In assay [13] the target is T8, ETS2 (Homo sapiens, UniProt P15036 1-469).
T8 sequence: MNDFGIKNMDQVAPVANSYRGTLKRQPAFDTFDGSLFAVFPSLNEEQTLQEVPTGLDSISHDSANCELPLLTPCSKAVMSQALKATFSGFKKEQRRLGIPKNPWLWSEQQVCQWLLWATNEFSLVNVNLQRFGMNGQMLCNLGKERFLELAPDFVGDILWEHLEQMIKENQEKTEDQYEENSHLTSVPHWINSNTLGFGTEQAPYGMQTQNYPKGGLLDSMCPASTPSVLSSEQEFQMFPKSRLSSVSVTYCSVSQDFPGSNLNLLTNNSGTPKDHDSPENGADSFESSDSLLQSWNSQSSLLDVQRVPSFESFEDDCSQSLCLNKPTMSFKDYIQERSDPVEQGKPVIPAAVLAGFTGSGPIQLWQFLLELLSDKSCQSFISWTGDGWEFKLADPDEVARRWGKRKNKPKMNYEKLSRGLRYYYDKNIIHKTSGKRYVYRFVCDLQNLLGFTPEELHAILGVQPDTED
To be noted: protein: recombinant; tags: N-terminal GST; dsDNA, one strand shown. In short, it runs like this:
as §1

For assay [14], the target named is T9, SPDEF (Homo sapiens, UniProt O95238 1-335).
T9 sequence: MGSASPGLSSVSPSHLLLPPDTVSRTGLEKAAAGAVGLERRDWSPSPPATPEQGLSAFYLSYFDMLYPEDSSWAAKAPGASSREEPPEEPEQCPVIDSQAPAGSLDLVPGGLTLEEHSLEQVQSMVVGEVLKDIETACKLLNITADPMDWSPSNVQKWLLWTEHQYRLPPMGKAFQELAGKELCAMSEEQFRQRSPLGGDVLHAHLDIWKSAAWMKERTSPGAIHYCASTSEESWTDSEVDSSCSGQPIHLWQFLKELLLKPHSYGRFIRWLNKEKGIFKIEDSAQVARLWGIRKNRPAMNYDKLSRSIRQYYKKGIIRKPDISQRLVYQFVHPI
The note with it: protein: recombinant; tags: N-terminal GST; dsDNA, one strand shown. Put shortly:
as §1

For assay [15], the target named is T10, ETV7 (Homo sapiens, UniProt Q9Y603 1-341).
T10 sequence: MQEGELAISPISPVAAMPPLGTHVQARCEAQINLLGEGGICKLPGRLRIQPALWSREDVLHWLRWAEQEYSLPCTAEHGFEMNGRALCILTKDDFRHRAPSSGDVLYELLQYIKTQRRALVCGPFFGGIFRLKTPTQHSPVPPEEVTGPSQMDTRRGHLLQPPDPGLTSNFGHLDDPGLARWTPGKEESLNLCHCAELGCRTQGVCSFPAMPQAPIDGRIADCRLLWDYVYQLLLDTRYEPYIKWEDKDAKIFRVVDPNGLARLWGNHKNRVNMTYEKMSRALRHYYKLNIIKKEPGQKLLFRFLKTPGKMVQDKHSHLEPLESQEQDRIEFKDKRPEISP
To be noted: protein: recombinant; tags: N-terminal GST; dsDNA, one strand shown. In short, it runs like this:
as §1

In assay [16] the target is T11, ELF5 (Homo sapiens, UniProt Q9UKW6-2 1-255).
T11 sequence: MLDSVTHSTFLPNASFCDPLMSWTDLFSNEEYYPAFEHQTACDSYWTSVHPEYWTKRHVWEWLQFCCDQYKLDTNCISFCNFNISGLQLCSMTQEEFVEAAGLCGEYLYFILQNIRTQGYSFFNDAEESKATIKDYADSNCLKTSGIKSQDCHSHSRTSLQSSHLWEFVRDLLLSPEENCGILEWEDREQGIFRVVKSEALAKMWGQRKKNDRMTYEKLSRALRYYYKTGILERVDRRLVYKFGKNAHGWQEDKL
The note with it: protein: recombinant; tags: N-terminal GST; dsDNA, one strand shown. In short, it runs like this:
as §1

The target in assay [17] is T12, ETV3 (Homo sapiens, UniProt P41162-2 1-143).
T12 sequence: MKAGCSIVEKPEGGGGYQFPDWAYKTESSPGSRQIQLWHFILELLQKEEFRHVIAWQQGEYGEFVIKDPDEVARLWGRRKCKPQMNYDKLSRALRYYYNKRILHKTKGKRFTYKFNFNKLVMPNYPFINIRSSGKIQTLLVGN
The note with it: protein: recombinant; tags: N-terminal GST; dsDNA, one strand shown. Put shortly: as §1

Assay [18] deals with ETV6 (Homo sapiens, UniProt P41212 1-452). To be noted: protein: recombinant; tags: N-terminal GST; dsDNA, one strand shown. Put shortly:
as §1

Chain of ETV5 (P41161 whole entry): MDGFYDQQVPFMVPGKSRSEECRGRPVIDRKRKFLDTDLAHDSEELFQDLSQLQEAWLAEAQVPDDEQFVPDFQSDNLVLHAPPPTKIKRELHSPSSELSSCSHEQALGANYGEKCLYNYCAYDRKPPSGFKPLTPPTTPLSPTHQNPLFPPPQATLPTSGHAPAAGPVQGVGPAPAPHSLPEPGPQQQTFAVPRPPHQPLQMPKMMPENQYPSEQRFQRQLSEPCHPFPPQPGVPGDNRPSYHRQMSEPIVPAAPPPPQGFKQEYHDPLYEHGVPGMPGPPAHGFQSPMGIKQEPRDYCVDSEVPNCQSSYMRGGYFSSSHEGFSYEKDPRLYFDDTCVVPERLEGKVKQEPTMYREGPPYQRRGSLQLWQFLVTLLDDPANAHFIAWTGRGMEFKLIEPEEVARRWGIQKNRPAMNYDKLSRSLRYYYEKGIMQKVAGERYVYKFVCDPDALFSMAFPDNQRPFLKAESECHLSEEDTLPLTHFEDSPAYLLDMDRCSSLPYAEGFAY
Chain of ETV1 (P50549 whole entry): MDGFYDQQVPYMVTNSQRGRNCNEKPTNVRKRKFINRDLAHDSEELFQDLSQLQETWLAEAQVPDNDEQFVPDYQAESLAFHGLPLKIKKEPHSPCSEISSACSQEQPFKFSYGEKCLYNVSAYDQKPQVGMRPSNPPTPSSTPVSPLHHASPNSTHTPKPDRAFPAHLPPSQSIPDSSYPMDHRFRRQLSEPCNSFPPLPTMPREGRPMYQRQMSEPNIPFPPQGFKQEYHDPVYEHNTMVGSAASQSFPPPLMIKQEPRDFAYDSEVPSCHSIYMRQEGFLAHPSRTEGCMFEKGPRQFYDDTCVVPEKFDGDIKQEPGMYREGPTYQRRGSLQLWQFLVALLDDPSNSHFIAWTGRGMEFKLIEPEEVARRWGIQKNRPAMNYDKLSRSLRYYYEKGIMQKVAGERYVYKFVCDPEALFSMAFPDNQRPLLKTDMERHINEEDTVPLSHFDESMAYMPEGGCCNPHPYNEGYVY
Chain of ELF4 (Q99607 whole entry): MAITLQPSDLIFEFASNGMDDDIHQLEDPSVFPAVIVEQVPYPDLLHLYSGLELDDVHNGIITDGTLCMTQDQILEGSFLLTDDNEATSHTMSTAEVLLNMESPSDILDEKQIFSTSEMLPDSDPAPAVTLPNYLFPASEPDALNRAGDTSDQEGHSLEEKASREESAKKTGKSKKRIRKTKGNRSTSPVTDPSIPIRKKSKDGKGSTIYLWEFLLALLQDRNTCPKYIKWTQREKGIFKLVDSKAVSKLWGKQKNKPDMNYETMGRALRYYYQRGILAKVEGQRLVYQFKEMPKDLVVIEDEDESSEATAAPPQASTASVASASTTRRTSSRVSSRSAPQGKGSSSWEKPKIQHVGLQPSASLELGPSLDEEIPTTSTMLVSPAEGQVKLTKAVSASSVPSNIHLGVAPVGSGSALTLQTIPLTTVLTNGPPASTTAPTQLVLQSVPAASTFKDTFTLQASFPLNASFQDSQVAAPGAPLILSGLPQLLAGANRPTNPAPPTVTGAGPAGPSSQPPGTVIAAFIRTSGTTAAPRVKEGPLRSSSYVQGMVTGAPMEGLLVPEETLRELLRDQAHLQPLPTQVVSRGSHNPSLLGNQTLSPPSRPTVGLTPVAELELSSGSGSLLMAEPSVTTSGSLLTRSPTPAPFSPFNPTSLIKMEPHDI
Chain of ETV6 (P41212 whole entry): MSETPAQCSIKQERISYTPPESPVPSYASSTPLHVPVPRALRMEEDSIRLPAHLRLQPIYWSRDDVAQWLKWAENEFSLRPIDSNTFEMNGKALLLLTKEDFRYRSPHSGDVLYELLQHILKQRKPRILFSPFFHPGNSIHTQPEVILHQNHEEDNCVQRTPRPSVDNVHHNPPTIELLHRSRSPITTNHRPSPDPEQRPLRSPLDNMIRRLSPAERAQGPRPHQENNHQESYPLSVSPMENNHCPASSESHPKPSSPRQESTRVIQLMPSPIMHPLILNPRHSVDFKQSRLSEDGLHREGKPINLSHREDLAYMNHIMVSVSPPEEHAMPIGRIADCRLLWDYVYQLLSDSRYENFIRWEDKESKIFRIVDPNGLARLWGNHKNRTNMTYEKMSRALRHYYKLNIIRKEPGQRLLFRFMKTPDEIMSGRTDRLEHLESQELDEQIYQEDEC
Chain of HSF1 (Q00613 whole entry): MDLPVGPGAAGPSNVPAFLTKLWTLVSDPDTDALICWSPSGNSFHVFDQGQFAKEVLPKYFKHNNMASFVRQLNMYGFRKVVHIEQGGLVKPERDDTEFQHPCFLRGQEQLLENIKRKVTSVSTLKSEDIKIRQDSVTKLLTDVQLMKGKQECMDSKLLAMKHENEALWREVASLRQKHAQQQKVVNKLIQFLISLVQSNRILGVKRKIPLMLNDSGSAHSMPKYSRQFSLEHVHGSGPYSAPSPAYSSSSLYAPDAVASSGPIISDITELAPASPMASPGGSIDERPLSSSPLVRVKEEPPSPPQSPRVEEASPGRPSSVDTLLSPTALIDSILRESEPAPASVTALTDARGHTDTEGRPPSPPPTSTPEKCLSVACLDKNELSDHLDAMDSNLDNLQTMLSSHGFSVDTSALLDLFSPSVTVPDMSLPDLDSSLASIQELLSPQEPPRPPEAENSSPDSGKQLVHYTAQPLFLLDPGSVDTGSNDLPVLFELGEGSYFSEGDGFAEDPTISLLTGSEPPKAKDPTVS
Chain of CRX (O43186 whole entry): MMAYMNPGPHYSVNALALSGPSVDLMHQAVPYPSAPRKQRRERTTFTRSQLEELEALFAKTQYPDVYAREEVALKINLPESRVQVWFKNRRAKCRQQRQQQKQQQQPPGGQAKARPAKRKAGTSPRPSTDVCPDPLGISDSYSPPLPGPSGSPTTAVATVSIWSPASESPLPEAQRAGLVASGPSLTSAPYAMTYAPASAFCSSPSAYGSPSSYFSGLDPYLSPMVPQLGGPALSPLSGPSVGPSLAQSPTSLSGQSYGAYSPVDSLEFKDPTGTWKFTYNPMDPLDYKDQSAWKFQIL

As to AAGGAT, the binding signal in assay [1] is 1.1 fold enrichment (6-mer frequency, TF over GST control); in assay [2], 1.17 fold enrichment (6-mer frequency, TF over GST control); in assay [3], 1.5 fold enrichment (6-mer frequency, TF over GST control); in [4] it was 1.09 fold enrichment (6-mer frequency, TF over GST control); in [5], 1.13 fold enrichment (6-mer frequency, TF over GST control); in assay [6] it was 1.08 fold enrichment (6-mer frequency, TF over GST control). For the same sequence, the binding signal in assay [7] is 1.24 fold enrichment (6-mer frequency, TF over GST control); in assay [8], 1.13 fold enrichment (6-mer frequency, TF over GST control); in assay [9], 1.97 fold enrichment (6-mer frequency, TF over GST control); in assay [10] it was 1.12 fold enrichment (6-mer frequency, TF over GST control); in [11], 1.12 fold enrichment (6-mer frequency, TF over GST control); in assay [12], 1.21 fold enrichment (6-mer frequency, TF over GST control). In addition, the binding signal in [13] was 1.14 fold enrichment (6-mer frequency, TF over GST control); in [14], 1.37 fold enrichment (6-mer frequency, TF over GST control); in assay [15], 1.05 fold enrichment (6-mer frequency, TF over GST control); in [16], 1.43 fold enrichment (6-mer frequency, TF over GST control); in assay [17] it was 1.24 fold enrichment (6-mer frequency, TF over GST control); in [18] it was 1.21 fold enrichment (6-mer frequency, TF over GST control).
